# Measurements as given in PubChem BioAssay (Tox21).
# A number with no mark means an inactive call. Results filed as inconclusive are left out. A call without a number means that no potency is given here. Activity calls are given as the source filed them. Calls follow the shape of the dose curve; as a rule, active = well fitted curve in the direction sought with a large enough effect in the repeat runs; inconclusive = weak or mixed curves; inactive = no such curve, though single readings can be large; an effect the other way counts as inactive or inconclusive.
# Experiments:
# [1] = qHTS RealTime-Glo MT Cell Viability Assay in HepG2 cells - 24 hour (AID 1224867); also: nearly all actives have a fitted effect of over 50% in size
# In short: (§1)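 Real-time, nonlytic viability: 600 HepG2 cells/well mixed with NanoLuc enzyme plus prosubstrate; 5 h settle, compound (DMSO) added by pintool; luminescence monitored over 40 h at 37 C.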
# [2] = qHTS RealTime-Glo MT Cell Viability Assay in HEK293 cells - 32 hour (AID 1224868); also: top concentration of the series differs between compounds; nearly all actives have a fitted effect of over 50% in size
# In short: (§2)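 Cells + reagent dispensed (600 cells/well, HEK293) → 5 h at 37 C/5% CO2 → 23 nL compound in DMSO pinned → 40 h at 37 C → luminescence read at 0, 8, 16, 24, 32, 40 h.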
# [3] = A CellTox Green Cytotoxicity Assay to monitor cytotoxicity in HEK293 cells - 0 hour (AID 1224869); also: nearly all actives have a fitted effect of over 50% in size
# In short: (§3)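 Read-out: fluorescence of a cell-impermeant cyanine dye staining DNA of dead cells, proportional to cytotoxicity. HEK293, 600 cells/well with reagent, compound (23 nL DMSO) added after 5 h; reads at 0, 8, 16, 24, 32, 40 h.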
# [4] = A CellTox Green Cytotoxicity Assay to monitor cytotoxicity in HEK293 cells - 40 hour (AID 1224871); also: nearly all actives have a fitted effect of over 45% in size
# In short: as §3
# [5] = qHTS RealTime-Glo MT Cell Viability Assay in HEK293 cells - 16 hour (AID 1224872); also: top concentration of the series differs between compounds; nearly all actives have a fitted effect of over 50% in size
# In short: as §2
# [6] = qHTS RealTime-Glo MT Cell Viability Assay in HepG2 cells - 8 hour (AID 1224873); also: nearly all actives have a fitted effect of over 55% in size
# In short: (§4)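 HepG2 cells (600/well) mixed with RealTime-Glo MT reagent, settled 5 h at 37 C/5% CO2 before compound addition. Nonlytic NanoLuc luminescence from viable-cell prosubstrate reduction read repeatedly during 40 h treatment at 37 C.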
# [7] = qHTS RealTime-Glo MT Cell Viability Assay in HEK293 cells - 40 hour (AID 1224874); conditions: RealTime-Glo luminescence; max response: active compounds read low; also: nearly all actives have a fitted effect of over 50% in size
# In short: (§5)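 Luminescence readout at each listed time point; HEK293, 600 cells/well, RealTime-Glo MT reagent added with cells; compounds pinned (23 nL in DMSO) after 5 h at 37 C; continuous culture at 37 C.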
# [8] = A CellTox Green Cytotoxicity Assay to monitor cytotoxicity in HEK293 cells - 24 hour (AID 1224875); also: series mostly up to about 77 µM; nearly all actives have a fitted effect of over 45% in size
# In short: as §3
# [9] = A CellTox Green Cytotoxicity Assay to monitor cytotoxicity in HepG2 cells - 16 hour (AID 1224876); also: nearly all actives have a fitted effect of over 45% in size; also: potency is read from the fitted curve at half-maximal effect
# In short: (§6)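 HepG2, 600 cells/well premixed w/ CellTox Green; 5 h settle, 37 C/5% CO2; pintool cpd add (DMSO); 37 C, 40 h; fluorescence read at 0, 8, 16, 24, 32, 40 h.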
# [10] = qHTS RealTime-Glo MT Cell Viability Assay in HepG2 cells - 32 hour (AID 1224877); also: nearly all actives have a fitted effect of over 55% in size
# In short: as §1
# [11] = A CellTox Green Cytotoxicity Assay to monitor cytotoxicity in HepG2 cells - 24 hour (AID 1224878); also: nearly all actives have a fitted effect of over 45% in size; also: potency is read from the fitted curve at half-maximal effect
# In short: as §6
# [12] = A CellTox Green Cytotoxicity Assay to monitor cytotoxicity in HepG2 cells - 40 hour (AID 1224879); also: nearly all actives have a fitted effect of over 40% in size; also: potency is read from the fitted curve at half-maximal effect
# In short: as §6
# [13] = qHTS RealTime-Glo MT Cell Viability Assay in HEK293 cells - 0 hour (AID 1224880)
# In short: as §5
# [14] = A CellTox Green Cytotoxicity Assay to monitor cytotoxicity in HEK293 cells - 32 hour (AID 1224881); also: nearly all actives have a fitted effect of over 40% in size
# In short: as §3
# [15] = A CellTox Green Cytotoxicity Assay to monitor cytotoxicity in HepG2 cells - 0 hour (AID 1224882); also: nearly all actives have a fitted effect of over 35% in size
# In short: as §6
# [16] = A CellTox Green Cytotoxicity Assay to monitor cytotoxicity in HepG2 cells - 32 hour (AID 1224883); also: nearly all actives have a fitted effect of over 50% in size; also: potency is read from the fitted curve at half-maximal effect
# In short: as §6
# [17] = qHTS RealTime-Glo MT Cell Viability Assay in HepG2 cells - 16 hour (AID 1224885); also: nearly all actives have a fitted effect of over 50% in size
# In short: as §1
# [18] = qHTS RealTime-Glo MT Cell Viability Assay in HEK293 cells - 24 hour (AID 1224886)
# In short: as §2
# [19] = A CellTox Green Cytotoxicity Assay to monitor cytotoxicity in HEK293 cells - 8 hour (AID 1224884); also: nearly all actives have a fitted effect of over 35% in size
# In short: as §3
# [20] = qHTS RealTime-Glo MT Cell Viability Assay in HepG2 cells - 40 hour (AID 1224870); also: nearly all actives have a fitted effect of over 50% in size
# In short: as §4
structure (smiles),measurement,setting,value
CO/N=C(/C(=O)N[C@@H]1C(=O)N2C(C(=O)O)=C(Cn3nnc(C)n3)CS[C@H]12)c1csc(N)n1,outcome,[1],inactive
same,Potency,[2],inactive
same,Potency,[3],inactive
same,Potency,[4],inactive
same,Potency,[5],inactive
same,outcome,[6],inactive
same,max response,[7],1.17%
same,Potency,[8],inactive
same,Potency,[9],inactive
same,outcome,[10],inactive
same,Potency,[11],inactive
same,Potency,[12],inactive
same,outcome,[13],inactive
same,Potency,[14],inactive
same,Potency,[15],inactive
same,Potency,[16],inactive
same,outcome,[17],inactive
same,Potency,[18],inactive
CCCCC(C)C(=O)O (configuration not stated),outcome,[1],inactive
same,Potency,[2],inactive
same,Potency,[3],inactive
same,Potency,[4],inactive
same,Potency,[5],inactive
same,max response,[7],-5.74%
same,Potency,[8],inactive
same,outcome,[13],inactive
same,Potency,[14],inactive
same,outcome,[17],inactive
same,Potency,[18],inactive
C[C@H](CCC(=O)O)[C@H]1CC[C@H]2[C@@H]3[C@H](O)C[C@@H]4C[C@H](O)CC[C@]4(C)[C@H]3C[C@H](O)[C@]12C,outcome,[1],inactive
same,Potency,[2],inactive
same,Potency,[3],inactive
same,Potency,[4],inactive
same,outcome,[6],inactive
same,max response,[7],-1.02%
same,Potency,[8],inactive
same,Potency,[9],inactive
same,Potency,[11],inactive
same,Potency,[12],inactive
same,Potency,[14],inactive
same,Potency,[15],inactive
same,Potency,[16],inactive
same,Potency,[19],inactive
same,outcome,[17],inactive
same,Potency,[18],inactive
O=C(CN1CCN(Cc2ccc3c(c2)OCO3)CC1)N1c2ccccc2Sc2ccccc21,outcome,[1],inactive
same,Potency,[3],inactive
same,outcome,[20],inactive
same,Potency,[4],inactive
same,Potency,[5],inactive
same,outcome,[6],inactive
same,Potency,[8],inactive
same,Potency,[9],inactive
same,outcome,[10],inactive
same,Potency,[11],inactive
same,outcome,[13],inactive
same,Potency,[14],inactive
same,Potency,[15],inactive
same,Potency,[19],inactive
same,outcome,[17],inactive
same,Potency,[18],inactive
CC(C)COC(=O)/C=C/c1ccccc1,outcome,[1],inactive
same,Potency,[2],inactive
same,Potency,[3],inactive
same,Potency,[5],inactive
same,outcome,[6],inactive
same,max response,[7],-4.89%
same,Potency,[8],inactive
same,Potency,[9],inactive
same,outcome,[13],inactive
same,Potency,[15],inactive
same,Potency,[19],inactive
same,outcome,[17],inactive
same,Potency,[18],inactive
OC[C@@H](O)[C@H](O)[C@@H](O)[C@@H](O)CO,outcome,[1],inactive
same,Potency,[2],inactive
same,Potency,[3],inactive
same,Potency,[4],inactive
same,Potency,[5],inactive
same,outcome,[6],inactive
same,max response,[7],0.901%
same,Potency,[8],inactive
same,Potency,[9],inactive
same,Potency,[11],inactive
same,Potency,[12],inactive
same,outcome,[13],inactive
same,Potency,[14],inactive
same,Potency,[15],inactive
same,Potency,[16],inactive
same,Potency,[19],inactive
same,outcome,[17],inactive
same,Potency,[18],inactive
COc1cc([N+](=O)[O-])ccc1N,outcome,[1],inactive
same,Potency,[2],inactive
same,Potency,[3],inactive
same,Potency,[4],inactive
same,Potency,[5],inactive
same,outcome,[6],inactive
same,max response,[7],-15.5%
same,Potency,[8],inactive
same,Potency,[9],inactive
same,Potency,[11],inactive
same,Potency,[12],inactive
same,outcome,[13],inactive
same,Potency,[15],inactive
same,Potency,[16],inactive
same,Potency,[19],inactive
same,outcome,[17],inactive
same,Potency,[18],inactive
CC(=O)Nc1ccc(C)cc1,outcome,[1],inactive
same,Potency,[2],inactive
same,Potency,[3],inactive
same,Potency,[4],inactive
same,Potency,[5],inactive
same,outcome,[6],inactive
same,max response,[7],-5.67%
same,Potency,[8],inactive
same,Potency,[9],inactive
same,Potency,[11],inactive
same,Potency,[12],inactive
same,outcome,[13],inactive
same,Potency,[14],inactive
same,Potency,[15],inactive
same,Potency,[16],inactive
same,Potency,[19],inactive
same,outcome,[17],inactive
same,Potency,[18],inactive
O=CO,"activity change, negative = cytotoxicity",[1],0.773% [at 6.97 µM]
same,"activity change, negative = cytotoxic",[2],1.16% [at 6.97 µM]
same,cytotoxicity,[3],-3.71% [at 6.97 µM]
same,"viability change, negative = cytotoxic",[6],-8.93% [at 6.97 µM]
same,max response,[7],-0.6%
same,cytotoxicity increase,[9],-13.8% [at 6.97 µM]
same,"activity change, negative = cytotoxic",[10],7.5% [at 6.97 µM]
same,cytotoxicity,[11],-17.2% [at 6.97 µM]
same,cytotoxicity increase,[12],-21.3% [at 6.97 µM]
same,"activity change, negative = cytotoxicity",[13],3.48% [at 6.97 µM]
same,cytotoxicity,[15],-9.11% [at 6.97 µM]
same,cytotoxicity increase,[16],-19.2% [at 6.97 µM]
same,"activity change, negative = cytotoxic",[17],-5.47% [at 6.97 µM]
same,"activity change, negative = cytotoxicity",[18],1.22% [at 6.97 µM]
NS(=O)(=O)c1cc2c(cc1Cl)NC(CC1CCCC1)NS2(=O)=O (configuration not stated),outcome,[1],inactive
same,Potency,[2],inactive
same,Potency,[3],inactive
same,Potency,[4],inactive
same,outcome,[6],inactive
same,max response,[7],5.55%
same,Potency,[8],inactive
same,outcome,[10],inactive
same,Potency,[12],inactive
same,outcome,[13],inactive
same,Potency,[14],inactive
same,Potency,[19],inactive
same,outcome,[17],inactive
same,Potency,[18],inactive
CCCCCCCCCCCCCCCC(=O)NCCO,outcome,[1],inactive
same,Potency,[2],inactive
same,Potency,[3],inactive
same,Potency,[4],inactive
same,Potency,[5],inactive
same,outcome,[6],inactive
same,max response,[7],-2.85%
same,Potency,[8],inactive
same,Potency,[9],8.49 µM (active)
same,outcome,[10],inactive
same,Potency,[11],8.49 µM (active)
same,Potency,[12],8.49 µM (active)
same,outcome,[13],inactive
same,Potency,[14],inactive
same,Potency,[16],9.52 µM (active)
same,outcome,[17],inactive
same,Potency,[18],inactive
CCCCC(=O)N(C)C,outcome,[1],inactive
same,Potency,[2],inactive
same,Potency,[3],inactive
same,Potency,[4],inactive
same,Potency,[5],inactive
same,outcome,[6],inactive
same,max response,[7],1.13%
same,Potency,[8],inactive
same,Potency,[9],inactive
same,outcome,[10],inactive
same,Potency,[11],inactive
same,Potency,[12],inactive
same,outcome,[13],inactive
same,Potency,[15],inactive
same,Potency,[16],inactive
same,outcome,[17],inactive
same,Potency,[18],inactive
CC(CC(=O)O)CC(C)(C)C (configuration not stated),outcome,[1],inactive
same,Potency,[2],inactive
same,Potency,[3],inactive
same,Potency,[4],inactive
same,Potency,[5],inactive
same,outcome,[6],inactive
same,max response,[7],-0.126%
same,Potency,[8],inactive
same,Potency,[9],inactive
same,outcome,[10],inactive
same,Potency,[11],inactive
same,Potency,[12],inactive
same,outcome,[13],inactive
same,Potency,[14],inactive
same,Potency,[15],inactive
same,Potency,[16],inactive
same,outcome,[17],inactive
same,Potency,[18],inactive
